Measured values as given in PubChem BioAssay (Tox21).
Records with an inconclusive call do not appear. Unmarked numbers belong to inactive results. Calls follow the shape of the dose curve; as a rule, active = well fitted activation curve with a large enough effect in the repeat runs; inconclusive = weak or mixed curves; inactive = flat fitted curve, though single readings scatter.

Assay: A CellTox Green Cytotoxicity Assay to monitor cytotoxicity in HEK293 cells - 8 hour (AID 1224884); also: nearly all actives have a fitted effect of over 35% in size
Details: CellTox Green fluorescence; series mostly up to 76.8 µM; cytotoxicity increase: at the top concentration
Excerpt: National Center for Advancing Translational Sciences [NCATS]
NIH Chemical Genomics Center [NCGC]
U.S. Environmental Protection Agency [EPA]
National Institutes of Environmental Health Sciences [NIEHS]
National Toxicology Program [NTP]
Cell-based models are critical for drug discovery. Determining the natural cytotoxic effects resulting from test compounds is an essential research activity. A CellTox Green Cytotoxicity Assay to monitor cytotoxicity in real time of continues cell culture during 40 hours of the compound treatment was used to screen Tox21 10K library compounds in Hek293 cells. CellTox Green Cytotoxicity Assay is a nonlytic, homogeneous, biofluorescent method to measure cytotoxicity in cell culture after experimental manipulation. The assay system uses a proprietary asymmetric cyanine dye that is excluded from viable cells but preferentially stains the dead cell's DNA. […] Viable cells produce no appreciable increases in fluorescence. Therefore, the fluorescence signal produced by the binding interaction with dead cell DNA is proportional to cytotoxicity.
The mixture of Hek293 cell suspension and reagents were dispensed at 600cells/6 ul/well in 1536-well tissue culture treated black solid bottom plates using a Multidrop dispenser. After the assay plates were incubated at a 37 C/5% CO2 incubator for 5 hours, 23 nL of compounds dissolved in DMSO, positive and negative controls was transferred to the assay plate by a pintool work station. The plates were incubated at 37 C for 40 hours. The fluorescence intensity were measured at 0h, 8h, 16h, 24h, 32h and 40h time points using ViewLux plate reader during compound treatment.
% is scaled to controls: 0 for no effect and ±100 for the full control effect.

In order of falling “cytotoxicity increase” value:
1. CN1CCN(C2=Nc3cc(Cl)ccc3Nc3ccccc32)CC1  15.4% [at 35.3 µM]
2. O=C1[C@H](CC[C@H](O)c2ccc(F)cc2)[C@@H](c2ccc(O)cc2)N1c1ccc(F)cc1  3.72% [at 35.3 µM]
3. CN1CCC(=C2c3ccccc3CCc3sccc32)CC1  3.25% [at 35.3 µM]
4. CCOC(=O)[C@H](CCc1ccccc1)N[C@H]1CCc2ccccc2N(CC(=O)O)C1=O  1.98% [at 35.3 µM]
5. O=C(O)[C@@H]1[C@H]2C[C@H]3c4[nH]c5ccccc5c4CCN3C[C@@H]2CC[C@@H]1O  1.95% [at 35.3 µM]
6. CC(C)(Oc1ccc(Cl)cc1)C(=O)OCCCOC(=O)C(C)(C)Oc1ccc(Cl)cc1  0.901% [at 35.3 µM]
7. O=C(c1ccccc1)c1ccc2n1CCC2C(=O)O (stereo not given)  -0.0499% [at 35.3 µM]
8. CCOc1cc(OCC)c(C(=O)CCC(=O)O)cc1OCC  -0.31% [at 35.3 µM]
9. CC[C@H](C)[C@H](N)C(=O)O  -1.09% [at 35.3 µM]
10. CC(=O)Nc1ccc(/C=N/NC(N)=S)cc1  -1.31% [at 35.3 µM]
11. CN(C)CC[C@@H](c1ccc(Br)cc1)c1ccccn1  -5.87% [at 35.3 µM]
12. Cc1ccccc1N=Nc1ccc(N=Nc2c(O)ccc3ccccc23)c(C)c1  -5.88% [at 35.3 µM]
13. Nc1ccc(C(=O)N2CC3CC(CN(Cc4ccccc4)C3)C2)cc1  -8.54% [at 35.3 µM]
14. CCOc1nc2cccc(C(=O)O)c2n1Cc1ccc(-c2ccccc2-c2nn[nH]n2)cc1  -29.7% [at 35.3 µM]

In order of falling “cytotoxicity increase” value:
1. CC(=O)/C(C)=C/C1C(C)=CCCC1(C)C (stereo not given)  25.8%
2. CCCCCCCC/C=C\CCCCCCCC(N)=O  19.4%
3. CCCCOCCOCCOCCOCCO  15.4%
4. CCOC(=O)CC(=O)c1cc(F)c(Cl)nc1Cl  14.7%
5. CCCCCc1ccc(N)cc1  14.2%
6. CCCCOC(=O)c1ccccc1C(=O)OCC(CC)CCCC (stereo not given)  14.1%
7. CC(C(=O)O)c1ccc(-c2ccccc2)c(F)c1 (stereo not given)  12.6%
8. CCCC[C@H]1CN(CC2CCOCC2)C(=O)OC12CCN(C1(C)CCN(C(=O)c3c(C)ncnc3C)CC1)CC2  9.52%
9. CCCCOC(O)CC (stereo not given)  6.01%
10. CCCCCCc1ccc(N)cc1  5.41%
11. O=C(O)Cc1cc(I)c(Oc2ccc(O)c(I)c2)c(I)c1  2.86%
12. CCN(CC)C(C)=O  2.28%
13. CC(=O)SCc1ccco1  -0.868%
14. CC(=O)c1ccc2c(c1)[C@H](NC(=O)c1ccc(F)cc1)[C@@H](O)C(C)(C)O2  -1.45%
15. O=C1c2cccc(O)c2C(=O)c2c(O)cc(CO)cc21  -2.68%
16. Cc1ccc(C)o1  -2.91%
17. O=C(O)c1cccc(N(Cc2cccnc2)c2ccc(OC(F)F)c(OC(F)F)c2)c1  -3.89%
18. CCC(=O)OC(C)(C)C1CC=C(C)CC1 (stereo not given)  -5.7%
19. CCCC(=O)OCC  -6.15%
20. O=C(/C=C/c1ccc(O)c(O)c1)O[C@@H]1C[C@](O)(C(=O)O)C[C@@H](O)[C@H]1O  -6.76%
21. O=C=NC1CCC(CC2CCC(N=C=O)CC2)CC1 (stereo not given)  -7.48%
22. Cc1ccccn1  -7.79%
23. Nc1nc(CC(=O)O)cs1  -8.79%
24. CC[C@H](C)[C@@H](C(=O)O)n1sc2ccccc2c1=O  -10.3%
25. CCCCCCCCCC=O  -11.2%
26. CC(C)=CCCC(C)CC=O (stereo not given)  -16.2%
